Screening data deposited in PubChem BioAssay by National Center for Advancing Translational Sciences (NCATS).
A selection: hits, their analogues and other compounds. The true share with any hit is near 2.8%.
Pol eta inh: qHTS for Inhibitors of Polymerase Eta; Potency, µM (series often up to 114 µM), for the others: at the highest dose activity change, negative = inhibition, actives largely listed as inhibitors; actives 1.2% (n = 390,000); AID 588591, 2011; DNA polymerase eta (Homo sapiens), Q9Y253; recombinant Pol eta, fluorescent DNA replication assay; also: potency is read from the fitted curve at half-maximal effect; % is scaled to controls: 0 for no effect and ±100 for the full control effect
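Fluorescent replication assay: 50 nM final substrate added after a 15 min room-temperature compound preincubation with 10 nM enzyme. Signal taken at 0 min and again at 10 min.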
Pol beta inh: qHTS Assay for Inhibitors of DNA Polymerase Beta; Pol beta primer extension/strand displacement, fluorescence kinetic; Potency, µM (titrated, usually from 114 µM), for inactives: top-dose activity change, negative = inhibition, actives largely listed as inhibitors; actives 1.3% (n = 340,000); also: potency is read from the fitted curve at half-maximal effect; % is scaled to controls: 0 for no effect and ±100 for the full control effect
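Pol beta (10 nM) and compounds were preincubated 15 min at room temperature, then 50 nM substrate (final) started primer extension/strand displacement. Reads were taken at 0 and 10 min; concentration-response data were fitted to a four-parameter Hill equation.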
Pol iota inh: qHTS for Inhibitors of Polymerase Iota; DNA polymerase iota (Homo sapiens), Q9UNA4; Pol iota fluorescent replication assay, 10 min; Potency, µM (top dose mostly 115 µM), inactives show at the highest dose activity, negative = inhibition, actives largely listed as inhibitors; actives 1% (n = 390,000); also: potency is read from the fitted curve at half-maximal effect
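Pol iota at 10 nM preincubated 15 min with compounds at room temperature; reaction started with fluorescent substrate, 50 nM final. Fluorescence read kinetically at 0 and 10 min; buffer-only wells as negative control.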
WRN inhibitor: qHTS for Inhibitors of WRN Helicase. Bifunctional 3'-5' exonuclease/ATP-dependent helicase WRN (Homo sapiens), Q14191. WRN helicase unwinding, fluorescent forked duplex, kinetic. Potency, µM (highest dose often 114 µM), for the others: at the highest dose activity change, negative = inhibition, hits mostly inhibitors. actives 0.46% (n = 360,000); also: potency is read from the fitted curve at half-maximal effect; % is scaled to controls: 0 for no effect and ±100 for the full control effect; nearly all actives have a fitted effect of over 55% in size
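WRN at 20 nM final preincubated with compound 15 min at room temperature; reaction started with 100 nM fluorophore/quencher forked duplex oligonucleotide and 2 mM ATP final. Unwinding followed kinetically by red fluorescence (ex 525, em 598 nm).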
POLK inh: qHTS for Inhibitors of Polymerase Kappa. DNA polymerase kappa (Homo sapiens), Q9UBT6. AID 588579, 2011. purified Pol kappa, fluorescent DNA synthesis assay, 10 min. Potency, µM (titrated, usually from 107 µM), for the others: at the top dose activity, negative = inhibition, most hits filed as inhibitors. actives 0.53% (n = 400,000); also: potency is read from the fitted curve at half-maximal effect; % is scaled to controls: 0 for no effect and ±100 for the full control effect
Target sequence (Q9UBT6 whole entry, looked up): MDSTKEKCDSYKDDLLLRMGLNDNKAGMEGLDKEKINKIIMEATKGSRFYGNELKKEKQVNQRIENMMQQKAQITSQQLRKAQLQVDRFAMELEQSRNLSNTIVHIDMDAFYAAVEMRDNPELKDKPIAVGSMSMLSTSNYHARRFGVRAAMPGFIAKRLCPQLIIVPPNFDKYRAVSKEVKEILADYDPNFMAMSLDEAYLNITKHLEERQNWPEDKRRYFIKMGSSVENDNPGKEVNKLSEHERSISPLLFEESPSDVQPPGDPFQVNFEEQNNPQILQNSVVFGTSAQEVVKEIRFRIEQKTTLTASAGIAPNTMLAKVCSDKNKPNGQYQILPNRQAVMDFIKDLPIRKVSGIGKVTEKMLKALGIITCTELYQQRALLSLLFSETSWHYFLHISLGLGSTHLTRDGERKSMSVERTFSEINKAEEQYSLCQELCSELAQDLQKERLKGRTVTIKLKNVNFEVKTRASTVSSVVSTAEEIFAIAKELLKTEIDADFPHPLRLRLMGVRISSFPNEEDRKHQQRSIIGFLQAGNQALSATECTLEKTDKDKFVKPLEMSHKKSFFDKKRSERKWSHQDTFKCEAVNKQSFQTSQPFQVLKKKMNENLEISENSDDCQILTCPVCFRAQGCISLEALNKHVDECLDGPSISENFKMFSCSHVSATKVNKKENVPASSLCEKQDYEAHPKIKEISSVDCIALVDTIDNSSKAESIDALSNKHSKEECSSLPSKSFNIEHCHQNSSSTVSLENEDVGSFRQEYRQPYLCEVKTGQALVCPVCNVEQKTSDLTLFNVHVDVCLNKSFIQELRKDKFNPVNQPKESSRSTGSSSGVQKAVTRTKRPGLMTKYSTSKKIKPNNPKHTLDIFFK
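Kinetic fluorescence readout at 0 and 10 min followed reaction start with substrate at 50 nM final. Beforehand, enzyme (10 nM Pol kappa) stood 15 min with compound at room temperature; buffer-only wells were negative controls.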
PI5P4K alpha inh: qHTS for Inhibitors of phosphatidylinositol 5-phosphate 4-kinase (PI5P4K) | Phosphatidylinositol 5-phosphate 4-kinase type-2 alpha (Homo sapiens), P48426 | PI5P4Kalpha enzyme, ADP-Glo luminescence, 60 min; hits give low values | max response, % | actives 1.2% (n = 330,000); active = max response of -50% or lower; inconclusive = between -30% and -50%; inactive = -30% or higher; also: value at the top dose of about 77 µM; % is scaled to controls: 0 for no effect and ±100 for the full control effect
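qHTS, 1536-well: enzyme/substrate mix, compound by pin tool, 5 microM ATP final; RT 60 min; ADP-Glo reagents 1 (45 min) then 2 (30 min); luminescence.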
Active calls of the source: *; u = inconclusive; x = no result shown; ! = a repeat was not active; [ ] = another dose, or the depositor's remark. Unless noted, calls follow the shape of the dose curve; as a rule, active = well fitted curve in the direction sought with a large enough effect; inconclusive = small, poorly fitted or top-dose-only effect, or another doubt; inactive = no such curve, though single readings can be large; an effect the other way counts as inactive or inconclusive.

SMILES | Pol eta inh | Pol beta inh | Pol iota inh | WRN inhibitor | POLK inh | PI5P4K alpha inh
COc1ccccc1C(C)NCC(=O)NC(=O)NCc1ccco1 (centres undefined) | u | x | 50µM* | -5% | -31% | -18
Fc1ccc(-[n+]2nc(Nc3ccccc3)sc2-c2c(Cl)cccc2Cl)cc1 | -30% | 40% | u | -2% | 1% | -14
CC(C)Cn1c(=O)c2ccccc2n2c(CCC(=O)Nc3ccc(F)cc3)nnc12 | -14% | 41% | 23% | x | 4% | x
COc1ccc(-c2nnc(SCC(=O)Nc3ccc(C(C)=O)cc3)nc2-c2ccc(OC)cc2)cc1 | 2% | -9% | -11% | x | -7%[60.1 µM] | x
Cn1cc(C(=O)NCc2ccc(Cl)cc2)c(=O)c2cc(S(=O)(=O)N3CCCCCC3)ccc21 | -21% | 2% | -8% | x | 0% | x
CC1=NN(c2ccc(C(=O)O)cc2)C(=O)/C1=C/c1ccc(-c2ccccc2F)o1 | x | -1% | x | x | x | x
Nc1ccc2ccc(O)cc2c1 | 50µM* | x | u | u | u | -19
COc1ccc2c(c1)c1c(c(=O)n(-c3ccccc3C)c(=O)n1Cc1c(F)cccc1Cl)n2C | -3% | 12% | 17% | x | 3% | x
OCC1OC(Oc2cccc3ccccc23)C(O)C(O)C1O (centres undefined) | -15% | 10% | 45% | -1%[57.1 µM] | 1% | -7
N#CCC(=O)Nc1ccc(C(=O)OCC(=O)c2ccc3c(c2)NC(=O)CO3)cc1 | u | x | 22µM* | u | u | -29
O=S(=O)(NCc1ccco1)c1ccccc1Br | -11% | u | 89µM*! | 7% | -23% | 1
CCOc1ccc(NC(=O)c2c(C)oc3nc(C)nc(N4CCOCC4)c23)cc1 | -5% | 2% | -1% | x | -8% | x
O=C(Nc1ccc2c(c1)OCO2)c1cc2nc(C3CC3)cc(C(F)(F)F)n2n1 | u | 40µM* | u | -10%[57.1 µM] | -18% | x
O=C1C(=Cc2ccco2)CCCC1=Cc1ccco1 | 22µM* | x | 20µM* | u | 50µM* | -28
Cc1ccc2[nH]c(CSc3nnc(NC(=O)c4ccc(Cl)cc4)s3)cc(=O)c2c1 | 8% | -14% | -7% | x | -13%[60.1 µM] | x
COc1ccc(C2C(C(C)=O)=C(C)N=c3s/c(=C\c4cc(C)n(C)c4C)c(=O)n32)c(OC)c1 (centres undefined) | -24% | 12% | -8% | u | -12% | 12
CNC(=O)C1CCC(Cn2c(=O)c3sccc3n(CC(=O)NCc3cccc(OC)c3)c2=O)CC1 (centres undefined) | -11% | 4% | 3% | x | -26% | x
O=C(Nc1ccon1)c1ccc(N2CCCCC2)c([N+](=O)[O-])c1 | -3% | u | -10% | -4% | -3%[60.1 µM] | -1
COc1ccccc1Nc1nn2c(=O)c3ccc(C(=O)NCCCOC(C)C)cc3nc2s1 | u | 45µM* | u | x | -15% | x
Cc1ccc(-n2c3nc(=O)[nH]c(=O)c-3cc3c(C)nn(-c4ccccc4)c32)cc1Cl | -8% | 8% | -5% | x | 6% | x
Cc1ccc(CSc2nnc(-c3ccc(NC(=O)CCc4ccccc4)cc3)n2C)cc1 | x | x | 14% | x | -12% | x
Cc1cc2c(NC(=O)CC(C)(C)CC(=O)O)cccc2nn1 | 28µM* | -1% | 20µM* | -1%[11.6 µM] | u | -12
CCC(CC)c1nnc(NC(=O)Cc2cccs2)s1 | 79µM* | u | -15% | -10% | -18% | u
CCC1CCCCN1C(=O)CSc1nc2ncccc2[nH]1 (centres undefined) | -12% | 45% | u | -3%[11.6 µM] | 25µM* | 0
O=C(OCC(=O)c1c[nH]c2ccccc12)c1cccc(S(=O)(=O)N2CCCCCC2)c1 | -16% | -1% | u | -14% | -7% | 3
SMILES | Pol eta inh | Pol beta inh | Pol iota inh | WRN inhibitor | POLK inh | PI5P4K alpha inh
C/C=C\C=C/C(=O)Nc1cccc(C2=NOC3(C2)C[C@@H](C(N)=O)N(C(=O)/C=C/C=C\C)C3)c1 (some centres undefined) | 7.9µM* | 6.3µM* | 10µM* | 25µM* | 20µM* | -94*
c1nc(SSc2ncnc3nc[nH]c23)c2[nH]cnc2n1 | -11% | x | u | 40µM* | -5% | -80*
CCC(/C=C1\Sc2ccc(OC)cc2N1CC)=C\c1sc2ccc(OC)cc2[n+]1CCCS(=O)(=O)[O-] | u | 8.9µM* | 121% | 32% | 23%[60.1 µM] | u
COc1ccc(-c2nc3ccc(N4CCCC4)cc3c(=O)[nH]2)cc1OC | u | 40µM* | u | u | -3% | 9
O=C([C@@H]1CC=C[C@@H]2CCN(C3CCCCC3)C(=O)[C@@H]21)N1CCOCC1 | x | x | -3% | x | -8% | x
Cc1c(O)ccc2c1OC(C)(C)CC2 | x | x | 53% | x | -8% | x
Cc1cc(C)nc(S/C=C/C(=O)c2ccccc2F)n1 | -4% | -11% | 4.5µM* | u | -16% | 2
COc1ccc(/C=N/NC(=O)c2ccc(NC(=O)c3cccc([N+](=O)[O-])c3)cc2)c(C(=O)O)c1OC | 79µM* | 71µM* | u | -6%[11.6 µM] | 0% | u
CC(C)CCNC(=O)c1ccc2nc(Cc3ccccc3)oc2c1 | -25% | 2% | 22% | x | -4%[60.1 µM] | x
COc1ccccc1NC(=O)COc1ccc(/C=N/NC(=O)c2cccnc2)cc1 | 2% | -15% | 22% | 6% | -1% | 8
Cc1ccc2c(c1)C(=O)OC(C(=O)Nc1ccccc1C(=O)O)C2 (centres undefined) | -11% | 9% | 2% | x | -2%[60.1 µM] | x
COC(=O)c1cc2sc(C)cc2n1Cc1cccc(OC)c1 | x | 0% | 7% | x | 0% | x
C=CCc1ccccc1OCCSc1nc(-c2ccccc2F)nc2cc(=O)[nH]n12 | u | 10µM* | u | x | -39% | x
COc1cccc2c1C(=O)c1c(O)c3c(c(O)c1C2=O)C[C@@](O)(C(=O)CO)C[C@@H]3OC1C[C@@H](N)[C@H](O)[C@H](C)O1 (some centres undefined) | x | x | x | x | 18µM* | x
Cc1c(C)c2ccc(OCC(=O)N[C@@H](Cc3ccccc3)C(=O)O)cc2oc1=O | u | 0% | 17% | 3% | 9% | -12
O=C(Nc1nc2ccccc2s1)c1cc(-c2ccco2)nc2ccccc12 | u | 0% | u | 50µM* | -5% | -16
C/C(CC(=O)Nc1ccc(Cl)c(C(F)(F)F)c1)=N\NC(=O)c1cc2ccccc2cc1O | -8% | -14% | 89µM* | -11%[57.1 µM] | u | u
COc1cc(S(=O)(=O)O)c(C)cc1N=Nc1c(O)ccc2cc(S(=O)(=O)O)ccc12 | x | x | 45µM* | x | 79µM* | x
